Six1-Eya2 blk = inhibitors of human Six1/Eya2 interaction; AlphaScreen GST-Six1/His-Eya2 binding, biochemical; hits give low values; 0.56% of 360,000 active; activity change, % (test concentration not listed); Q15475+O00167; in the data active = activity change below about -65%; inconclusive = mostly about -30% to -63%
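Compounds are tested against tagged Six1 and Eya2 proteins bridged by glutathione donor and nickel acceptor beads; after a one-hour incubation at 37 °C without light, AlphaScreen emission is recorded.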
MBNL1 CUG block = blocks human MBNL1 binding to CUG repeat RNA | TR-FRET MBNL1-His/biotin-(CUG)12 binding, 665/545 ratio | Q9NR56 | 0.036% of 280,000 active | Potency, µM (titrated, usually from 57.5 µM), hits mostly inhibitors; active = well fitted inhibition curve with a large enough effect in the signal ratio, with a control signal flat, not every such curve was filed as active; inconclusive = small, poorly fitted or top-dose-only effect, or effect the other way, or a change in a side signal; inactive = no such curve, though single readings can be large or run the other way; the % refers to the signal ratio
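Compound titration spanned 92 nM–58 uM against the MBNL1-His/biotin-(CUG)12 complex. After 60 min at room temperature with 5 nM streptavidin-XL665 and 0.055 ng/ul terbium anti-His, ratiometric 665/545 nm emission (Ex 340 nm) normalized to controls.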
CtBP-E1A inh = CtBP/E1A binding inhibition. AID 651724. AlphaScreen GST-E1A/His-CtBP binding, 1536-well; hits give low values. activity change, % (no concentration beside the values). 0.49% of 340,000 active; in the data active = activity change below about -65%; inconclusive = mostly about -30% to -63%
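AlphaScreen with 125 nM GST-E1A and 125 nM His-CtBP (5X stocks) in Tris pH 8.0, 300 mM NaCl, BSA, Tween 20, TCEP. Compounds preincubated 2 h at 37 deg C, then glutathione donor/nickel acceptor beads added for 1 h at 37 deg C in dark.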
RORgamma inh = ROR gamma (mouse) transcription inhibition; 5.4% of 310,000 active; Drosophila S2 Gal4-RORgamma UAS-luciferase reporter, 20 h; P51450; Potency, µM (top dose mostly 53.6 µM), most hits filed as inhibitors; also: nearly all actives have a fitted effect of over 60% in size
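In this cell-based reporter format, copper sulfate (700 uM final) drives Gal4–ROR gamma fusion expression from a metallothionein promoter in Drosophila Schneider cells; compounds preincubated 1 hr, reporter read after 20 hr at ambient temperature.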
Gal4-VP16 FLuc = inhibits Gal4-VP16 luciferase reporter, ROR gamma counter-screen; Potency, µM (top dose mostly 53.6 µM), actives largely listed as inhibitors; 3.5% of 310,000 active; Drosophila S2 Gal4-VP16 UAS-luciferase, luminescence, 20 h; AID 2546;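 also: Gal4-VP16 expression switched on by copper sulfate through the metallothionein promoter; nearly all actives have a fitted effect of over 50% in size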
CBFb RUNX1 block = inhibitors of human CBF-beta and RUNX1 interaction | 230,000 tested, under 10 active | Q01196+Q13951 | Potency, µM (highest dose often 59.8 µM), actives largely listed as inhibitors | AID 1477 | AlphaScreen CBFb-His/RUNX1-biotin binding, biochemical
Target sequence (Q01196 whole entry, looked up): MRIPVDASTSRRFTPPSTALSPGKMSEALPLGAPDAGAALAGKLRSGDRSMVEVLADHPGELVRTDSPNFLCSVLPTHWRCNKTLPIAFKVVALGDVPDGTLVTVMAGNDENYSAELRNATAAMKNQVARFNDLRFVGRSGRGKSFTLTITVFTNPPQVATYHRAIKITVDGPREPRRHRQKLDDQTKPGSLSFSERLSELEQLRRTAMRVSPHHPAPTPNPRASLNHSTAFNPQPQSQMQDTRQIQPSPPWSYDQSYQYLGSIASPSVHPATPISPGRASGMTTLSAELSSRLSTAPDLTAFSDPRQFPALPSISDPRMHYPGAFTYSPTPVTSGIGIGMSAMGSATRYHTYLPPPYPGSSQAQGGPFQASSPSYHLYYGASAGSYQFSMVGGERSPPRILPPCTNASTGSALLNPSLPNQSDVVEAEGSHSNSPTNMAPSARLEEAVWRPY
Target sequence (Q13951 whole entry, looked up): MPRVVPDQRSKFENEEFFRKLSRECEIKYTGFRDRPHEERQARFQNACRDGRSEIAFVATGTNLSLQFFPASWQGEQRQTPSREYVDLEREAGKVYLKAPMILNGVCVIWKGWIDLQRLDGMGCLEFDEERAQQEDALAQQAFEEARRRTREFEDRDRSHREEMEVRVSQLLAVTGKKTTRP
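Read-out: AlphaScreen. Format: His-CBF-beta with biotinylated RUNX1 (30 nM each) preincubated 20 min, compound 15 min, Ni-chelate plus streptavidin beads 90 min; room temperature throughout.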
Hits are given with their value; – = inactive; ? = inconclusive; · = no result given; ! = a repeat was not active; [ ] = dose if it differs, or a comment. This is a sample that favours compounds with a hit; in the whole collection about 5.5% have one here. Unless noted, calls follow the shape of the dose curve; as a rule, active = well fitted curve in the direction sought with a large enough effect; inconclusive = small, poorly fitted or top-dose-only effect, or another doubt; inactive = no such curve, though single readings can be large; an effect the other way counts as inactive or inconclusive.

SMILES	Six1-Eya2 blk	MBNL1 CUG block	CtBP-E1A inh	RORgamma inh	Gal4-VP16 FLuc	CBFb RUNX1 block
O=C(NC1CCS(=O)(=O)C1)c1ccccc1Cl (stereo unspecified)	–	·	–	·	·	·
COc1ccc(C(=O)NN(C)c2nc(C(F)(F)F)nc3ccccc23)cc1	–	–	–	3.2µM	?	–
S=C(NCc1ccccn1)Nc1ccccc1	–	–	–	14.1µM	?	–
COc1ccc(S(=O)(=O)N2CCOCC2)cc1NC(=O)CN1C(=O)NC2(CCC(C)CC2)C1=O (stereo unspecified)	–	·	–	·	·	·
Cc1cn([C@H]2C[C@H](O)[C@@H](CCC(=O)NCCCn3ccnc3)O2)c(=O)[nH]c1=O	–	·	–	·	·	·
O=C(NCCc1nnc2ccc(N3CCCC3)nn12)c1ccccc1	–	·	–	·	·	·
CCCCCCc1c(C)nc(-n2[nH]c(C)c(CCO)c2=O)[nH]c1=O	–	–	–	3.5µM	16µM	–
O=C(NCCc1ccccc1F)C1CC(=O)N(c2cccc(C(F)(F)F)c2)C1 (stereo unspecified)	–	·	–	·	·	·
CCCc1cc(-c2n[nH]c(=S)n2-c2cccc(C)c2)cs1	–	–	–	1.4µM	?	–
CN(C)CCCN(C(=O)c1cc(-c2cccs2)nc2ccccc12)c1nc2c(F)cccc2s1	–	–	–	?	–	·
COc1ccccc1NC(=S)N(CCN1CCCCCC1)Cc1cccs1	–	–	–	14µM	–[10 µM]	–
C=CCOC(=O)C(C(=O)CC)C(NC(=O)OC)c1ccc(F)cc1 (stereo unspecified)	·	·	·	–[10 µM]	–[10 µM]	–[13.1 µM]
CCCCCCCc1nc2sc3c(c2c(=O)n1N)CC(C)(C)OC3	–	–	–	–	–	–
CC(=O)Nc1ccc2nc(-c3ccccn3)[nH]c2c1	?	–	?	10µM	–	–
COc1ccc(C(=O)/C=C2/C(=O)Nc3ccccc32)cc1	–	–	–	10µM	?	·
O=C(c1cc(Cl)ccc1O)N1CCN(S(=O)(=O)c2cccs2)CC1	–	·	–	·	·	·
CC(C)(C)OC(=O)n1cc(CCO)c2ccccc21	–	·	–	·	·	·
C/C(=N\Nc1ccc(Cl)c(C(=O)O)c1)c1ccccn1	–	–	–	?	–	–
O=C(Nc1cccnc1N1CCOCC1)c1cc2ccccc2oc1=O	–	–	–	–	–	–
O=C(Nc1nc(-c2ccccn2)cs1)c1cccc(-n2cnnn2)c1	-92	–	·	5µM	–	?
COc1ccc(Cn2c(-c3ccc(OC)cc3)nc3ccccc32)cc1	–	–	–	11µM	?	–
COC(=O)C1=C(C)N(Cc2cccnc2)C(=O)/C1=C\c1sccc1C	–	–	–	–	–	–
Cc1ccc(S(=O)(=O)/N=C2\C=C(Nc3cccc(C(=O)O)c3)C(=O)c3ccccc32)cc1	?	?	?	15.8µM	?	·
COc1ccc(NC(=O)C[C@H]2C(=O)N(c3ccccc3)C[C@@H]2C)cc1	–	·	–	·	·	·
CC(C)(C)n1cnc2cc(NCc3cccs3)ccc21	–	–	–	11µM	–[10 µM]	–
SMILES	Six1-Eya2 blk	MBNL1 CUG block	CtBP-E1A inh	RORgamma inh	Gal4-VP16 FLuc	CBFb RUNX1 block
Cc1ccc2nsnc2c1S(=O)(=O)Nc1cccc2cccnc12	·	·	·	1.1µM	0.63µM	–
CCCCOc1ccccc1C(=O)NNC(=S)NC(=O)c1ccccc1[N+](=O)[O-]	–	–	–	14.1µM	?	·
O=[N+]([O-])c1cccc(/C=N/Nc2nc(N3CCOCC3)nc(N3CCOCC3)n2)c1	–	–	–	–	–	–
COC(=O)c1c(/N=C/NOCc2ccc(Cl)cc2)sc2c1CCN(c1ncc(C(F)(F)F)cc1Cl)C2	–	–	–	–	–	–
COc1ccc(Oc2ncc3nc(-c4cn(C)c5ccccc45)c(=O)n(CCC#N)c3n2)cc1	·	·	·	–	–	·
CN1CCN(c2ccc(NC(=O)c3ccc4ccccc4c3)cc2)CC1	–	–	–	11µM	?	·
COc1ccc(Cl)cc1NC(=S)NCc1ccccn1	–	?	–	?	?	–
Cc1ccc(S(=O)(=O)NCC(=O)NCC(=O)N2CCC(C)CC2)cc1	–	–	–	–	–	·
C[C@H]1CN([C@@H](C)CO)C(=O)CCCn2cc(nn2)CO[C@@H]1CN(C)S(=O)(=O)c1cccc(F)c1	–	·	–	·	·	·
NNC(=O)Cn1nc(-c2ccccc2)c2ccccc2c1=O	–	–	·	–	–	·
CC(C)OC(=S)N/C(=N\S(=O)(=O)c1ccccc1)c1ccccc1	–	?	–	0.45µM	–[0.365 µM]	–
N#C/C(=C\c1ccc(-c2cccc([N+](=O)[O-])c2)o1)C(=O)Nc1nc(-c2cccs2)cs1	–	–	·	–	–	–
Oc1c(Cl)cc(Cl)cc1C1=NNC(c2ccc(Cl)cc2)C1 (stereo unspecified)	–	–	–	8.9µM	–	–
C=CCN1/C(=C(\C#N)C2=NS(=O)(=O)c3ccccc32)N(C)c2ccccc21	–	–	–	11.2µM	?	–
CN1CCCN(C(c2ccccc2)c2ccc(Cl)cc2)CC1 (stereo unspecified)	–	–	–	10µM!	–	–
Cc1cc(Br)ccc1NC(=O)CN(C)C(=O)C1CSC2(C)CCC(=O)N12 (stereo unspecified)	–	·	–	·	·	·
COc1ccc(NC(=O)c2cncc(Br)c2)cc1S(N)(=O)=O	–	–	–	11.2µM	–	–
Cc1ccc(OCC(=O)Nc2cccc(O)c2)cc1C	–	–	–	–	–	–
CCC1(C)Cc2c(sc3nc(SC)[nH]c(=S)c23)CO1 (stereo unspecified)	–	–	–	?	6.31µM	·
Cc1ccc(C(=O)Nn2cnc3ccccc3c2=O)cc1C	–	–	–	–	–	·
CN1CCN(C(=O)CCN2C(=O)/C(=C\c3ccccc3F)SC2=S)CC1	–	?	–	5.6µM	–	·
COc1ccc(N2CC(C(=O)Nc3ccncc3)CC2=O)cc1 (stereo unspecified)	–	–	–	–	–	·
Cc1ccccc1CSCC(=O)NNC(=S)NCC1CCCO1 (stereo unspecified)	–	–	–	?	–	·
O=c1c2c([N+](=O)[O-])cc([N+](=O)[O-])cc2sn1-c1ccc(Br)cc1	?	?	–	8.9µM	10µM	–
CC1(C(=O)Nc2ccc3ccccc3c2)CCC(=O)N1C1CCN(Cc2ccccc2)CC1 (stereo unspecified)	–	·	–	·	·	·
SMILES	Six1-Eya2 blk	MBNL1 CUG block	CtBP-E1A inh	RORgamma inh	Gal4-VP16 FLuc	CBFb RUNX1 block
Cc1ccc(C(C[N+](=O)[O-])Sc2ccc(N)cc2)cc1 (stereo unspecified)	–	–	–	11µM	5.6µM	–
CC(C)CC[n+]1ccn(-c2nc3ccccc3nc2[N-]S(=O)(=O)c2ccc(Cl)cc2)c1	–	–	–	–	–	–
Cc1cccc(NC(=S)N/C(=N/S(=O)(=O)c2ccccc2)c2ccccc2)c1	–	–	–	?	?	–
O=C(NNc1ccccn1)C(=O)NNS(=O)(=O)c1ccc(Cl)cc1	-85	–	?	?	–	?
Cc1cc(C)nc(N/N=C/c2ccccc2OCc2ccc(Cl)cc2)n1	–	?	–	10µM	?	–
Cc1cccc(NC(=S)NC(=O)c2cccs2)n1	?	–	?	3.5µM	?	–
